# Data published in the supplement of paper PMC8728848.
# The sample as a whole holds a higher share of the strongest signals than the screen did.
# B1: diCBM40 CPF071 (Clostridium perfringens) (protein)
# chain: MAHHHHHHVGTGSNDDDDKSPDPMLSSLGEYKDINLESSNASNITYDLEKYKNLDEGTIVVRFNSKDSKIQSLLGISNSKTKNGYFNFYVTNSRVGFELRNQKNEGNTQNGTENLVHMYKDVALNDGDNTVALKIEKNKGYKLFLNGKMIKEVKDTNTKFLNNIENLDSAFIGKTNRYGQSNEYNFKGNIGFMNIYNEPLGDDYLLSKTGETKALNGSELGSGSGLSSLGEYKDINLESSNASNITYDLEKYKNLDEGTIVVRFNSKDSKIQSLLGISNSKTKNGYFNFYVTNSRVGFELRNQKNEGNTQNGTENLVHMYKDVALNDGDNTVALKIEKNKGYKLFLNGKMIKEVKDTNTKFLNNIENLDSAFIGKTNRYGQSNEYNFKGNIGFMNIYNEPLGDDYLLSKTGETK
# Legend:
# Assay in all cases: glycan array binding signal (z-score within array); higher = stronger binding
# Conditions in all cases: glycan notation: IUPAC condensed, linker removed
# [1] = biological target: Fuc(a1-2)Gal(b1-3)GlcNAc(b1-3)[Gal(b1-4)GlcNAc(b1-6)]Gal(b1-4)Glc
# Outline: (§1)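 The binding signal is a Z-score computed within each array and averaged over linkers. Arrays of the same protein sequence at different concentrations or buffers were also averaged together. Data originate from 3228 arrays in the Consortium for Functional Glycomics database, kept only where the protein sequence was available.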
# Fuc(a1-2)Gal(b1-4)GlcNAc = biological target: Fuc(a1-2)Gal(b1-4)GlcNAc
# Outline: as §1
# [2] = biological target: Fuc(a1-2)Gal(b1-4)GlcNAc(b1-3)[Fuc(a1-3)[Gal(b1-4)]GlcNAc(b1-6)]Gal(b1-4)Glc
# Outline: as §1
# [3] = biological target: Fuc(a1-2)Gal(b1-4)GlcNAc(b1-6)GalNAc
# Outline: as §1
# [4] = biological target: Fuc(a1-2)Gal6S(b1-3)GlcNAc
# Outline: as §1
# [5] = biological target: Fuc(a1-2)[Gal(a1-3)]Gal(b1-3)GlcNAc(b1-2)Man(a1-3)[Fuc(a1-2)[Gal(a1-3)]Gal(b1-3)GlcNAc(b1-2)Man(a1-6)]Man(b1-4)GlcNAc(b1-4)GlcNAc
# Outline: as §1
# [6] = biological target: Fuc(a1-2)[Gal(a1-3)]Gal(b1-3)GlcNAc(b1-6)GalNAc
# Outline: as §1
# [7] = biological target: Fuc(a1-2)[Gal(a1-4)]Gal(b1-4)GlcNAc
# Outline: as §1
# [8] = biological target: Fuc(a1-2)[GalNAc(a1-3)]Gal(b1-3)GlcNAc(b1-6)GalNAc
# Outline: as §1
# [9] = biological target: Fuc(a1-2)[GalNAc(a1-3)]Gal(b1-4)GlcNAc(b1-2)Man(a1-3)[Fuc(a1-2)[GalNAc(a1-3)]Gal(b1-4)GlcNAc(b1-2)Man(a1-6)]Man(b1-4)GlcNAc(b1-4)[Fuc(a1-6)]GlcNAc
# Outline: as §1
# [10] = biological target: Fuc(a1-2)[GalNAc(a1-3)]Gal(b1-4)GlcNAc(b1-6)GalNAc
# Outline: as §1
# [11] = biological target: Fuc(a1-2)[GalNAc(a1-4)]Gal(b1-4)GlcNAc
# Outline: as §1
# [12] = biological target: Fuc(a1-3)[Gal(b1-4)]GlcNAc(b1-2)Man(a1-3)[Fuc(a1-3)[Gal(b1-4)]GlcNAc(b1-2)Man(a1-6)]Man(b1-4)GlcNAc(b1-4)[Fuc(a1-6)]GlcNAc
# Outline: as §1
# [13] = biological target: Fuc(a1-3)[Gal(b1-4)]GlcNAc(b1-3)Gal(b1-4)[Fuc(a1-3)]GlcNAc(b1-3)Gal(b1-4)[Fuc(a1-3)]GlcNAc
# Outline: as §1
# [14] = biological target: Fuc(a1-3)[Gal3S(b1-4)]GlcNAc6S
# Outline: as §1
# [15] = biological target: Gal(b1-3)[Fuc(a1-4)]GlcNAc(b1-3)Gal(b1-3)[Fuc(a1-4)]GlcNAc
# Outline: as §1
# [16] = biological target: Gal(b1-3)[Fuc(a1-4)]GlcNAc(b1-6)GalNAc
# Outline: as §1
# Gal(b1-4)Glc = biological target: Gal(b1-4)Glc
# Outline: as §1
# [17] = biological target: Gal(b1-4)GlcNAc(b1-2)Man(a1-3)[Man(a1-6)]Man(b1-4)GlcNAc(b1-4)GlcNAc
# Outline: as §1
# [18] = biological target: GalNAc(b1-3)Gal(a1-4)Gal(b1-4)GlcNAc(b1-3)Gal(b1-4)Glc
# Outline: as §1
# GalNAc(b1-3)GalNAc = biological target: GalNAc(b1-3)GalNAc
# Outline: as §1
# [19] = biological target: GlcA3S(b1-3)Gal(b1-4)GlcNAc(b1-2)Man
# Outline: as §1
# [20] = biological target: GlcNAc(b1-3)Gal(b1-4)GlcNAc(b1-3)Gal(b1-4)GlcNAc(b1-3)Gal(b1-4)GlcNAc(b1-2)Man(a1-3)[GlcNAc(b1-3)Gal(b1-4)GlcNAc(b1-3)Gal(b1-4)GlcNAc(b1-3)Gal(b1-4)GlcNAc(b1-2)Man(a1-6)]Man(b1-4)GlcNAc(b1-4)GlcNAc
# Outline: as §1
# [21] = biological target: GlcNAc(b1-3)Gal(b1-4)GlcNAc(b1-3)Gal(b1-4)GlcNAc(b1-3)Gal(b1-4)GlcNAc(b1-3)Gal(b1-4)GlcNAc(b1-2)[GlcNAc(b1-3)Gal(b1-4)GlcNAc(b1-3)Gal(b1-4)GlcNAc(b1-3)Gal(b1-4)GlcNAc(b1-3)Gal(b1-4)GlcNAc(b1-6)]Man(a1-6)[GlcNAc(b1-3)Gal(b1-4)GlcNAc(b1-3)Gal(b1-4)GlcNAc(b1-3)Gal(b1-4)GlcNAc(b1-3)Gal(b1-4)GlcNAc(b1-2)Man(a1-3)]Man(b1-4)GlcNAc(b1-4)[Fuc(a1-6)]GlcNAc
# Outline: as §1
# [22] = biological target: Neu5Ac(a2-3)Gal(b1-3)GlcNAc(b1-2)Man(a1-3)[GlcNAc(b1-4)][Neu5Ac(a2-3)Gal(b1-3)GlcNAc(b1-2)Man(a1-6)]Man(b1-4)GlcNAc(b1-4)GlcNAc
# Outline: as §1
# [23] = biological target: Neu5Ac(a2-3)Gal(b1-3)GlcNAc(b1-2)[Neu5Ac(a2-3)Gal(b1-3)GlcNAc(b1-4)]Man(a1-6)[Neu5Ac(a2-3)Gal(b1-3)GlcNAc(b1-2)Man(a1-3)]Man(b1-4)GlcNAc(b1-4)GlcNAc
# Outline: as §1
# [24] = biological target: Neu5Ac(a2-3)Gal(b1-3)[Fuc(a1-4)]GlcNAc
# Outline: as §1
# [25] = biological target: Neu5Ac(a2-3)Gal(b1-3)]Neu5Ac(a2-3)Gal(b1-4)]GlcNAc
# Outline: as §1
# [26] = biological target: Neu5Ac(a2-3)Gal(b1-4)GlcNAc
# Outline: as §1
# [27] = biological target: Neu5Ac(a2-3)Gal(b1-4)GlcNAc(b1-2)Man(a1-3)[Neu5Ac(a2-3)Gal(b1-4)GlcNAc(b1-2)Man(a1-6)]Man(b1-4)GlcNAc(b1-4)[Fuc(a1-6)]GlcNAc
# Outline: as §1
# [28] = biological target: Neu5Ac(a2-3)Gal(b1-4)GlcNAc(b1-3)Gal(b1-4)GlcNAc(b1-3)Gal(b1-4)GlcNAc
# Outline: as §1
# [29] = biological target: Neu5Ac(a2-3)Gal(b1-4)GlcNAc(b1-3)Gal(b1-4)GlcNAc(b1-3)GalNAc
# Outline: as §1
# [30] = biological target: Neu5Ac(a2-3)Gal(b1-4)GlcNAc6S
# Outline: as §1
# [31] = biological target: Neu5Ac(a2-3)Gal(b1-4)[Fuc(a1-3)]GlcNAc6S
# Outline: as §1
# [32] = biological target: Neu5Ac(a2-3)Gal6S(b1-4)GlcNAc
# Outline: as §1
# [33] = biological target: Neu5Ac(a2-3)Gal6S(b1-4)[Fuc(a1-3)]GlcNAc
# Outline: as §1
# Neu5Ac(a2-6)Gal(b1-4)Glc = biological target: Neu5Ac(a2-6)Gal(b1-4)Glc
# Outline: as §1
# [34] = biological target: Neu5Ac(a2-6)Gal(b1-4)GlcNAc(b1-3)[Neu5Ac(a2-6)Gal(b1-4)GlcNAc(b1-6)]GalNAc
# Outline: as §1
# Neu5Ac(a2-8)Neu5Ac = biological target: Neu5Ac(a2-8)Neu5Ac
# Outline: as §1
# [35] = biological target: Neu5Ac(a2-8)Neu5Ac(a2-3)Gal(b1-3)GalNAc(b1-4)[Neu5Ac(a2-3)]Gal(b1-4)Glc
# Outline: as §1
# [36] = biological target: Neu5Gc(a2-3)Gal(b1-3)[Fuc(a1-4)]GlcNAc
# Outline: as §1
# [37] = biological target: Neu5Gc(a2-3)Gal(b1-4)GlcNAc(b1-3)Gal(b1-4)GlcNAc(b1-2)Man(a1-3)[Neu5Gc(a2-3)Gal(b1-4)GlcNAc(b1-3)Gal(b1-4)GlcNAc(b1-2)Man(a1-6)]Man(b1-4)GlcNAc(b1-4)GlcNAc
# Outline: as §1
# Neu5Gc(a2-6)GalNAc = biological target: Neu5Gc(a2-6)GalNAc
# Outline: as §1
# [38] = biological target: Neu5Gc(a2-8)Neu5Ac(a2-3)Gal(b1-4)GlcNAc
# Outline: as §1
binder,measurement,setting,value
B1,glycan array binding signal (z-score),[1],-0.277
same,glycan array binding signal (z-score),Fuc(a1-2)Gal(b1-4)GlcNAc,-0.304
same,glycan array binding signal (z-score),[2],-0.238
same,glycan array binding signal (z-score),[3],-0.304
same,glycan array binding signal (z-score),[4],-0.33
same,glycan array binding signal (z-score),[5],-0.342
same,glycan array binding signal (z-score),[6],-0.307
same,glycan array binding signal (z-score),[7],-0.342
same,glycan array binding signal (z-score),[8],-0.287
same,glycan array binding signal (z-score),[9],-0.324
same,glycan array binding signal (z-score),[10],-0.321
same,glycan array binding signal (z-score),[11],-0.255
same,glycan array binding signal (z-score),[12],-0.084
same,glycan array binding signal (z-score),[13],-0.183
same,glycan array binding signal (z-score),[14],-0.332
same,glycan array binding signal (z-score),[15],-0.31
same,glycan array binding signal (z-score),[16],-0.151
same,glycan array binding signal (z-score),Gal(b1-4)Glc,-0.329
same,glycan array binding signal (z-score),[17],-0.257
same,glycan array binding signal (z-score),[18],-0.306
same,glycan array binding signal (z-score),GalNAc(b1-3)GalNAc,-0.314
same,glycan array binding signal (z-score),[19],-0.33
same,glycan array binding signal (z-score),[20],0.045
same,glycan array binding signal (z-score),[21],-0.23
same,glycan array binding signal (z-score),[22],-0.21
same,glycan array binding signal (z-score),[23],5.89
same,glycan array binding signal (z-score),[24],4.37
same,glycan array binding signal (z-score),[25],8.45
same,glycan array binding signal (z-score),[26],4.46
same,glycan array binding signal (z-score),[27],5.75
same,glycan array binding signal (z-score),[28],5.87
same,glycan array binding signal (z-score),[29],-0.157
same,glycan array binding signal (z-score),[30],7.8
same,glycan array binding signal (z-score),[31],5.95
same,glycan array binding signal (z-score),[32],7.24
same,glycan array binding signal (z-score),[33],4.71
same,glycan array binding signal (z-score),Neu5Ac(a2-6)Gal(b1-4)Glc,0.183
same,glycan array binding signal (z-score),[34],-0.197
same,glycan array binding signal (z-score),Neu5Ac(a2-8)Neu5Ac,-0.046
same,glycan array binding signal (z-score),[35],-0.2
same,glycan array binding signal (z-score),[36],0.647
same,glycan array binding signal (z-score),[37],6.28
same,glycan array binding signal (z-score),Neu5Gc(a2-6)GalNAc,-0.044
same,glycan array binding signal (z-score),[38],-0.252
